In PubChem BioAssay one finds outcome, potentiation and activation data, which are given here for 7 compounds.

Each structure is given as a SMILES string. For some of these results: Potency and affinity values are given separately. The source made the active and inactive calls.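 The calls were made as follows, unless noted: active = hit in primary screen, with calcium signal over 5 SD above buffer well mean in both duplicates; inactive = the rest.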

The subject of experiment [1] is TRPC4 beta (transient receptor potential cation channel C4), mouse. Put plainly: TRPC4 cation channel opening, retest – cell-based, Fluo4 calcium, HEK293 TRPC4beta/mu-opioid, duplicates, 10 µM, confirmation (AID 2426;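 active = fluorescence ratio normalized to control raised more than 50% in primary screen plus both repeat runs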;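 as to activation: percent rise of integrated ratio over buffer wells lacking compound which define 0%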). To be noted: Fluo4 calcium fluorescence, at 10 µM; hits give high values.
In experiment [2] the test system is transient receptor potential cation channel C4 beta (TRPC4), mouse. Nature of the experiment: TRPC4 cation channel opening, second retest – cell-based, second round, Fluo4, HEK293 TRPC4beta/mu-opioid, 1 µM, confirmation (AID 2461;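 active = primary screen active and over 50% activation in each of two duplicate runs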;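 as to activation: 0% = wells without test compound as baseline of integrated fluorescence ratio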). The following applies: Fluo4 calcium fluorescence, at 1 µM; hits give high values.
Experiment [3] deals with TRPC4 (transient receptor potential cation channel C4 beta), mouse. Put plainly: potentiation of DAMGO EC20 TRPC4 response – cell-based, second round, Fluo-4, HEK293 TRPC4beta/mu-opioid, 1 µM, confirmation (AID 2554;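 active = primary screen hit whose fluorescence ratio, in both repeats, exceeds the weak agonist control mean by 3 SD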). To be noted: DAMGO EC20, Fluo-4 calcium flux, at 1 µM; hits give high values.
Experiment [4] deals with TRPC4 beta (transient receptor potential cation channel C4), mouse. Nature of the experiment: potentiation of DAMGO EC20 TRPC4 response – cell-based, Fluo-4, HEK293 TRPC4beta/mu-opioid, confirmation (AID 2555;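 active = primary screen hit whose calcium fluorescence ratio, in both repeats, exceeds the weak agonist control mean by 3 SD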). To be noted: DAMGO EC20, Fluo-4 calcium flux, at 10 µM; hits give high values. (In general: Calcium flux is commonly read through the fluorescence of an indicator in the cells.)

The target of experiment [5] is Short transient receptor potential channel 4 (Mus musculus) (UniProt Q9QUQ5). Put plainly: blockers of DAMGO-evoked TRPC4 calcium flux – cell-based, Fluo4, HEK293 TRPC4beta/mu-opioid, confirmation (AID 2636;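 active = calcium signal cut by more than 3 SD below the full-agonist control yet still positive, in both repeats and the earlier primary screen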). To be noted: at 10 µM; hits give high values.
Short transient receptor potential channel 4 (Mus musculus), sequence (Q9QUQ5 whole entry, looked up): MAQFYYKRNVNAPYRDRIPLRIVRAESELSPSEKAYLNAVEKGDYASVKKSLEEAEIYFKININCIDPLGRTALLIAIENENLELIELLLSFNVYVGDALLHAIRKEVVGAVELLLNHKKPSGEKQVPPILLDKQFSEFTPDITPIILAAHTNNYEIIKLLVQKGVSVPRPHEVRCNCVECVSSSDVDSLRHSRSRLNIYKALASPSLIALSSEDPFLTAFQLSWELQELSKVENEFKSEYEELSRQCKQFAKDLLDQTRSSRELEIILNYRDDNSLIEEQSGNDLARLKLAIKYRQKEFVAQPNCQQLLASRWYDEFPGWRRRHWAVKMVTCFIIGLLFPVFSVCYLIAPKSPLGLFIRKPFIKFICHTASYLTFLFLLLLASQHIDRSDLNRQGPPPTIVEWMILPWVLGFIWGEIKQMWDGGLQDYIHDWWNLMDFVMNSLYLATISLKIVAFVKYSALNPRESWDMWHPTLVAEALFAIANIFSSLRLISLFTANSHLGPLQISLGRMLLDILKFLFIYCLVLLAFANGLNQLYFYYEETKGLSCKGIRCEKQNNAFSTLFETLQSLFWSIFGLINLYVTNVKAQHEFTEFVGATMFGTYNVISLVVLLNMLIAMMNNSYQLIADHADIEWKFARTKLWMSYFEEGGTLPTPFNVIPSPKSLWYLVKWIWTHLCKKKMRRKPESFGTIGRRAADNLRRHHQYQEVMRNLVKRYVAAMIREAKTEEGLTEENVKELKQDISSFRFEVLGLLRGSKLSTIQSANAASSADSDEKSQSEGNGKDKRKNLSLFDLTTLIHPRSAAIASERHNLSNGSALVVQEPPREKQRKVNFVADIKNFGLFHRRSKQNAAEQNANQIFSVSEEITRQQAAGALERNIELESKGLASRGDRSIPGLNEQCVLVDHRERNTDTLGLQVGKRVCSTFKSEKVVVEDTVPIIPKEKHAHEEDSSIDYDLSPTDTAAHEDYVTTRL
For experiment [6] the target is unchanged. Nature of the experiment: blockers of DAMGO-evoked TRPC4 calcium flux – cell-based, second round, Fluo4, HEK293 TRPC4beta/mu-opioid, 1 µM, confirmation (AID 2637;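 active = calcium signal ratio cut to more than 3 SD under the fully stimulated control mean yet still positive, in both repeats and the primary screen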). The following applies: at 1 µM; hits give high values.
The target is the same in experiment [7]. Put plainly: calcium entry via TRPC4 opening agents – cell-based, HEK293 TRPC4/mu-opioid, Fluo-4 calcium, dose response (AID 434937;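 active = primary screen activator hit with a dose response curve and TRPC4 channel activation at any tested dose; inactive = no activation, no dose response, or not a primary hit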).
For experiment [8] the target is unchanged. Put plainly: block of DAMGO-driven TRPC4 calcium entry – cell-based, HEK293 TRPC4/mu-opioid, Fluo-4 calcium, dose response (AID 434942;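 active = primary screen inhibitor hit that blocks the TRPC4 channel at some tested dose, yielding a dose curve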).
Experiment [9] addresses Short transient receptor potential channel 6 (Mus musculus) (UniProt Q61143). Nature of the experiment: TRPC6 blockade by TRPC4 inhibitor hits – cell-based, HEK293, membrane potential dye, duplicate, selectivity assay for TRPC4 inhibitor project, confirmation (AID 434948;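 active = active in primary screen and both duplicates, each dropping signal beyond three positive-control SD with fluorescence still positive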). The following applies: HEK293 TRPC6, membrane potential dye fluorescence, at 10 µM, stimulated with maximal-effect acetylcholine; hits give high values.

For experiment [10] the target is unchanged. Put plainly: TRPC6 opening by TRPC4 activator hits – cell-based, HEK293, membrane potential dye, duplicate, selectivity assay for TRPC4 activator project, confirmation (AID 434950;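 active = membrane potential signal rise above negative control mean plus 3 SD in both duplicates, also active in the earlier TRPC4 screen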;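 as to activation: 0% = buffer only wells and 100% = acetylcholine maximal-effect wells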). The following applies: HEK293 TRPC6, membrane potential fluorescence, at 10 µM; activation: hits give high values; outcome: activation.
Experiment [11] has the same target. Nature of the experiment: positive modulators of mouse TRPC6 channel – HEK293 cells, membrane potential dye, duplicate, selectivity assay for TRPC4 potentiator project, confirmation (AID 434952;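 active = compound raising the membrane signal above positive-control mean plus 3 SD in both repeats, and a primary screen hit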). To be noted: HEK293 TRPC6, membrane potential dye fluorescence, at 10 µM, maximal acetylcholine added after compound; hits give high values.
For experiment [12], the target named is Short transient receptor potential channel 4 (Mus musculus) (UniProt Q9QUQ5). Put plainly: calcium flux activators in TRPC4/5HT1a cells, counter-screen for TRPC4 activator project, cell-based, second counter screen, HEK293 TRPC4/5HT1a, Fluo-4 (AID 434977;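 active = calcium signal rise above buffer-control mean plus 5 SD in both duplicates, and also a hit in the primary screen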;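 as to activation: plate controls were assay buffer for no effect and maximal serotonin response for full effect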). To be noted: Fluo-4 calcium flux, at 10 µM; hits give high values.
A short description of experiment [13]: serotonin-gated TRPC4 signal block – cell-based, second counter screen, HEK293 TRPC4/5HT1a, Fluo-4, counter-screen for TRPC4 inhibitor project, confirmation (AID 434978;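 active = primary screen active whose calcium signal fell more than 3 SD beyond the full-serotonin control mean in both duplicate plates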;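 also: serotonin given first at submaximal then at maximal dose after compound preincubation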). To be noted: Fluo-4 calcium flux, at 10 µM, serotonin added to trigger calcium flux; hits give high values.
The test system of experiment [14] is TRPC4 (mouse), co-expressed with 5HT1a in HEK293. Put plainly: enhancement of serotonin-evoked TRPC4 response – cell-based, second counter screen, HEK293 TRPC4/5HT1a, Fluo-4, counter-screen for TRPC4 potentiator project, confirmation (AID 434979;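 active = signal rise over 3 SD above mean of control wells given weak agonist, in both repeats and first screen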). The following applies: Fluo-4 calcium flux, at 10 µM, serotonin added at its EC20 dose; hits give high values.
Experiment [15] can be described thus: nonspecific calcium rise without TRPC4 – cell-based, HEK293 mu-opioid receptor line, counter-screen for TRPC4 activator project, confirmation (AID 449723).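 Also: counter screen cells carry the mu-opioid receptor alone and lack TRPC4.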 The following applies: HEK293 mu-opioid cells, Fluo-4 calcium fluorescence, at 10 µM; hits give high values.
The nature of experiment [16]: nonspecific potentiation of DAMGO calcium response – cell-based, HEK293 mu-opioid receptor line, counter-screen for TRPC4 allosteric potentiator project, confirmation (AID 449724;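 active = calcium signal rise more than 3 SD above the low-dose agonist control mean, in both duplicate plates and the primary screen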). To be noted: HEK293 mu-opioid receptor cells, Fluo-4 calcium flux, at 10 µM, compound added before EC20 DAMGO stimulus; hits give high values.
A short description of experiment [17]: nonspecific flux increase, KCNQ1-free cells – parental CHO cells, counter-screen for KCNQ1 potentiator project (AID 493006;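 active = duplicate-averaged activation above buffer control mean plus 5 SD of those controls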;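 also: fluorescence ratio of max minus min over baseline after K+ and Tl+ depolarization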). The following applies: parental CHO-K1 cells, FluxOR thallium flux, at 10 µM; hits give high values.
The target in experiment [18] is Potassium voltage-gated channel subfamily KQT member 1 (Homo sapiens) (UniProt P51787). Put plainly: enhancement of KCNQ1 channel thallium flux – FluxOR thallium flux, CHO cells, duplicates, confirmation (AID 493007;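 active = potentiation averaged over duplicate wells exceeding buffer-only control mean by more than 3 SD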;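 also: 0% = buffer-only wells and 100% = R-L3 activator control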). To be noted: KCNQ1 cell line, FluxOR thallium flux fluorescence, at 10 µM; hits give high values, % of reference activator effect, buffer zero.
Potassium voltage-gated channel subfamily KQT member 1 (Homo sapiens), sequence (P51787 whole entry, looked up): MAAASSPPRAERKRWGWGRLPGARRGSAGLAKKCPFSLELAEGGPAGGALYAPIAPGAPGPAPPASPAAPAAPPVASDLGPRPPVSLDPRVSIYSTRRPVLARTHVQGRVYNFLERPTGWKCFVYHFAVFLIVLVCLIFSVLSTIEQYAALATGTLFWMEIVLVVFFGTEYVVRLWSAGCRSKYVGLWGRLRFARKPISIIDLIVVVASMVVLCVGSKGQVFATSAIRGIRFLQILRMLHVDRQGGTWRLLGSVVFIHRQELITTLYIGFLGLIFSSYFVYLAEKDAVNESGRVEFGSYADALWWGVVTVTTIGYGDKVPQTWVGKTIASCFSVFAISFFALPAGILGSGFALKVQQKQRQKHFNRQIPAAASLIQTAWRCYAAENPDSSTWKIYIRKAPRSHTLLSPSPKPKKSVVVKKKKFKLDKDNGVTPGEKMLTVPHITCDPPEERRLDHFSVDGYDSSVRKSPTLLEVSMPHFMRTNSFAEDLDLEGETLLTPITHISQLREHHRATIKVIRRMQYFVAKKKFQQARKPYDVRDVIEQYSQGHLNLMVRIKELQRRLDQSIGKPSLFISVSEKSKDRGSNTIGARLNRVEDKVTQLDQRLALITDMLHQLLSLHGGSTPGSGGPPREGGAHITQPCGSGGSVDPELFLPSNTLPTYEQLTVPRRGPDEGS
The target in experiment [19] is Potassium voltage-gated channel subfamily KQT member 2 (Rattus norvegicus) (UniProt O88943). Nature of the experiment: KCNQ2 thallium flux enhancement – KCNQ2-CHO-K1 cells, selectivity assay for KCNQ1 potentiator project (AID 493009;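 active = mean duplicate potentiation above the buffer control mean plus 5 SD of buffer wells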;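 also: assay conditions were tuned for KCNQ1 rather than KCNQ2 modulators; signal is max minus min fluorescence divided by baseline after thallium stimulus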). The following applies: FluxOR thallium flux fluorescence, at 10 µM; hits give high values, scaled: buffer 0, activator control 100.
Potassium voltage-gated channel subfamily KQT member 2 (Rattus norvegicus), sequence (O88943 whole entry, looked up): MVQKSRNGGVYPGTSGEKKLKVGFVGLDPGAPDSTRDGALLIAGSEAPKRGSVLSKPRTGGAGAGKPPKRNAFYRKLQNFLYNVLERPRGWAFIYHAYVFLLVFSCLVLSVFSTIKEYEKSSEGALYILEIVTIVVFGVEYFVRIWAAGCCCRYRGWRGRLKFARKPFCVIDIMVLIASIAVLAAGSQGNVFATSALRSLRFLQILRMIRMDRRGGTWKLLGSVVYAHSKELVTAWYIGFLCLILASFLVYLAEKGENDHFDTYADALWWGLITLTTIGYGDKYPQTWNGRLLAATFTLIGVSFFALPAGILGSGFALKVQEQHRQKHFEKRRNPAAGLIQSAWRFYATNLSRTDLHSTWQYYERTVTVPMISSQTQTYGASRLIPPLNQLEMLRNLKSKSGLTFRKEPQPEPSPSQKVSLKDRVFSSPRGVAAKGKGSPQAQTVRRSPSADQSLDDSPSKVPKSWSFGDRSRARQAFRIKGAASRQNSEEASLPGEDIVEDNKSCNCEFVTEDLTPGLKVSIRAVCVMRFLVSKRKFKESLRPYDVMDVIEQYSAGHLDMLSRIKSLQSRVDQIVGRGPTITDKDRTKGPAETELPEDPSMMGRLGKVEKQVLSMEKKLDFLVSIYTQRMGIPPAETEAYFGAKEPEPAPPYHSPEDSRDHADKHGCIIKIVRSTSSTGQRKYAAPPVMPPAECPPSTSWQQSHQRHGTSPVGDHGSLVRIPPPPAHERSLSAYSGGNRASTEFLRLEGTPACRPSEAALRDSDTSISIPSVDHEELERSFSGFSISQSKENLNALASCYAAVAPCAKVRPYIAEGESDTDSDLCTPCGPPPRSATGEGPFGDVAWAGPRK
The target in experiment [20] is Short transient receptor potential channel 4 (Mus musculus) (UniProt Q9QUQ5). Nature of the experiment: potentiation of DAMGO-evoked TRPC4 calcium signal – cell-based, HEK293 TRPC4/mu-opioid, Fluo-4 calcium, EC20 DAMGO, dose response (AID 434941;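 active = earlier screen potentiator hit that boosts the TRPC4 ion channel at some dose, with a dose response; inactive = no potentiation, no dose response, or not a prior hit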;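 also: calcium entry triggered by an EC20 dose of DAMGO at the co-expressed mu-opioid receptor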).

Short transient receptor potential channel 6 (Mus musculus), sequence (Q61143 whole entry, looked up): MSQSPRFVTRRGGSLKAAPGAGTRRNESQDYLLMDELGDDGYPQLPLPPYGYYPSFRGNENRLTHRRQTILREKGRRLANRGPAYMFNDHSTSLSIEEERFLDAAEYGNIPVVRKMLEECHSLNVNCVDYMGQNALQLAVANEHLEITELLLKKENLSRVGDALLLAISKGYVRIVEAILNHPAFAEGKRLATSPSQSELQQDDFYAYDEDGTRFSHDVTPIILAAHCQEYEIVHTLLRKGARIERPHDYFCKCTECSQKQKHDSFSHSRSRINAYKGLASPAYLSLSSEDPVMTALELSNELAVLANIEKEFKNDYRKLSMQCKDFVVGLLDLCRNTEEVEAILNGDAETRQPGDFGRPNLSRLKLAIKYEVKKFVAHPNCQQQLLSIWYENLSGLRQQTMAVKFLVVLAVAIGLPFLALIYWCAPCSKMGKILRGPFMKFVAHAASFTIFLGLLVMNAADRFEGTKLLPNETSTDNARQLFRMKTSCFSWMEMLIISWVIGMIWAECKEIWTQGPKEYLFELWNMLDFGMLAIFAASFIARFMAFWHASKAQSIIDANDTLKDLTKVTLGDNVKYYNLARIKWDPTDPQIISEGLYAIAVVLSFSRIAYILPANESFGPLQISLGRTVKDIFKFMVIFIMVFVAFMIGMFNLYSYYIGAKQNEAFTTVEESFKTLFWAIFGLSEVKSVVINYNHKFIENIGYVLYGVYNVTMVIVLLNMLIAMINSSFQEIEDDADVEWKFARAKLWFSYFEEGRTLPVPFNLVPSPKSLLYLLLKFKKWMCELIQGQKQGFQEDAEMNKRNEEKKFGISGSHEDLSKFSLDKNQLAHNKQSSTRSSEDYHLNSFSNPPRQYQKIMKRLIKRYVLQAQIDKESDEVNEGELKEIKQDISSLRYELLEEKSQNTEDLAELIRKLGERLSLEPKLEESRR

Turning to `Cc1ccc(S(=O)(=O)N2CCC(N3CCN(C)CC3)CC2)cc1Cl`, the result in [1], in experiment [2], in [5], in [6], in experiment [7] and in experiment [8] was inactive. The outcome in [9], in experiment [10], in experiment [11], in experiment [12], in experiment [13] and in experiment [15] was inactive. Moreover, the outcome in experiment [16] was inactive. For the same compound, the figures for the potentiation in experiment [3], in [4] and in experiment [14] were 12% (active), 20% (active) and 34.5% (active), respectively.

Regarding `Cc1cccc(/C=N/NC(=O)c2cc(Br)ccc2O)n1`, the outcome in experiment [1], in experiment [2], in experiment [5], in experiment [6], in experiment [7] and in experiment [8] was inactive. In addition, the call in experiment [9], in experiment [10], in experiment [11], in [12], in [13] and in experiment [15] was inactive. The outcome in [16] was inactive. The potentiation in [3] is 24% (active); in experiment [4], 46% (active); in experiment [14], 100% (active); in [18], 48% (active); in [19], 182% (active). Further, the activation in experiment [17] is 140% (active).

For the compound `Cc1ccc(/C=N/NC(=O)NC2CCCCC2)o1`, the outcome in experiment [1], in experiment [2], in experiment [5], in experiment [6], in experiment [7] and in [8] was inactive. The result in experiment [9], in experiment [10], in experiment [11], in experiment [12], in experiment [13] and in experiment [15] was inactive. The outcome in experiment [16] was inactive. Also, the potentiation in experiment [3] was 10% (active); in experiment [4], 54% (active); in experiment [14] it was 69.9% (active).

On to `Cc1cc(C(C)(C)C)c(O)c(C)c1CC1=NCCN1`, for which the outcome in [1], in experiment [2], in [3], in experiment [5], in [6] and in experiment [7] was inactive. Also, the result in experiment [8], in experiment [9], in experiment [10], in experiment [11], in experiment [12] and in [13] was inactive. The result in experiment [14], in experiment [15] and in experiment [16] was inactive. Moreover, the potentiation in experiment [4] is 14% (active).

Turning to `O=c1[nH][nH]c(-c2ccccc2)c1C=Nc1ccc(Cl)cc1`, the outcome in [1], in [2], in experiment [3], in experiment [4], in experiment [5] and in [6] was inactive. Also, the result in experiment [7], in experiment [8], in experiment [9], in experiment [10], in [11] and in [12] was inactive. Besides, the outcome in experiment [13], in experiment [15] and in experiment [16] was inactive. For the same compound, the potentiation in experiment [14] was 79.8% (active).

With `Cc1csc2c(N3CCN(C(=O)Nc4ccccc4)CC3)ncnc12`, the activation is 99% (active) in experiment [1] and 48.3% (active) in experiment [12]. The result in [2], in experiment [3], in experiment [4], in experiment [5], in [6] and in [20] was inactive. Besides, the result in [8], in [9], in experiment [10], in experiment [11], in [13] and in experiment [14] was inactive. Further, the outcome in [15] and in experiment [16] was inactive.

As to `CC1CC(C)CN(CCCNS(=O)(=O)c2cc(Br)cc3c2N(C(=O)C2CC2)CC3)C1` (stereo not given), the activation in experiment [1] is 139% (active); in [2], 114% (active); in experiment [10], 30% (active); in [12], 64.6% (active). The result in [3], in [4], in [5], in [6], in [20] and in experiment [8] was inactive. Besides, the outcome in [9], in experiment [11], in experiment [13], in experiment [14], in experiment [15] and in [16] was inactive.
